For 13 compounds, AC50 and outcome results are on record in PubChem BioAssay (EPA / NIEHS).

Read-out in test [1]: UDP glucuronosyltransferase (UGT1A1), UGT1A1 (gene 54658)
Nature of the test: LTEA_HepaRG_UGT1A1: Life Technologies and Expression Analysis (LTEA) Assay for UDP glucuronosyltransferase (UGT1A1) using HepaRG (AID 2283538; active = hit-call score of the fitted dose curve at least 0.9, where 1 is the maximum; inactive = score below 0.9). As to conditions: mRNA level, 48 h; actives raise or lower the signal. Put shortly: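 Human liver HepaRG cultures receive test chemical for 48 h, up to 100 uM in 0.5% DMSO, with phenobarbital induction controls. UGT1A1 mRNA is measured by qRT-PCR and normalized to ACTB, GAPDH and POLR2A.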

Read-out in test [2]: UDP glucuronosyltransferase (UGT1A6), UGT1A6 (gene 54578)
Put plainly: LTEA_HepaRG_UGT1A6: Life Technologies and Expression Analysis (LTEA) Assay for UDP glucuronosyltransferase (UGT1A6) using HepaRG (AID 2283539; active = hit-call score of the fitted dose curve at least 0.9, where 1 is the maximum; inactive = score below 0.9). As to conditions: mRNA level, 48 h; actives raise or lower the signal. Put shortly:
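Measures mRNA change in HepaRG hepatic cells exposed 48 h to chemicals (eight-point, maximum 100 uM, 0.5% DMSO vehicle) in serum-free induction medium. Expression normalized to endogenous controls; DMSO served as negative control and baseline.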

Read-out in test [3]: X-box binding protein 1 (XBP1), XBP1 (gene 7494)
Nature of the test: LTEA_HepaRG_XBP1: Life Technologies and Expression Analysis (LTEA) Assay for X-box binding protein 1 (XBP1) using HepaRG (AID 2283540; active = hit-call score of the fitted dose curve at least 0.9, where 1 is the maximum; inactive = score below 0.9). To be noted: mRNA level, 48 h; actives raise or lower the signal. Put shortly: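 Eight concentrations (half-log, highest 100 uM, 0.5% DMSO) tested in duplicate on HepaRG cells over 48 h in serum-free induction medium; qRT-PCR of XBP1 normalised to ACTB, GAPDH, POLR2A.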

Test [4] in a line: LTEA_HepaRG_LDH_cytotoxicity: Cytotoxicity Assessment in the Life Technologies and Expression Analysis (LTEA) Assay (AID 2283563).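 As to AC50: LDH activity released into spent culture medium as a marker of cell death.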 Put shortly:
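Spent-medium LDH after 48 h chemical exposure of HepaRG cells in serum-free induction medium; eight concentrations, half-log dilutions from 100 uM, duplicate wells, fitted upward relative to 0.5% DMSO.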

Test [5] can be described thus: TOX21_p53_BLA_p2_viability: Viability Assessment in the Tox21 HCT-116 p53 Agonism Beta-lactamase Assay, Phase 2 (AID 2283591).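 Also: compound exposure lasted 16 h at 37 °C; actives lower the ATP signal meaning cytotoxicity.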 The essentials:
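HCT-116 p53-bla cells (4000/well) rested 5 h at 37C, then received compounds in DMSO (217-fold dilution) for 16 h at 37C, 5% CO2. After the CCF4 read, CellTiter-Glo was added; ATP luminescence was read after 30 min at room temperature.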

For test [6], the target named is Cellular tumor antigen p53 (Homo sapiens) (UniProt P04637). Put plainly: TOX21_p53_BLA_p2_ratio: Tox21 HCT-116 p53 Agonism Beta-lactamase Assay, Ratio, Phase 2 (AID 2283592). The essentials:
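Human colon HCT116 cells with an inducible p53 beta-lactamase reporter are exposed to test chemicals for 16 h at 37C. Reporter induction is read as the 460/530 nm emission ratio after CCF4-AM loading, normalized to DMSO.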

A short description of test [7]: TOX21_p53_BLA_p3_viability: Viability Assessment in the Tox21 HCT-116 p53 Agonism Beta-lactamase Assay, Phase 3 (AID 2283593).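 Also: cells exposed to compound for 16 h before reading.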 Put shortly: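 HCT-116 cells (4000/well) rested 5 h at 37C, then got DMSO compounds by pin tool (217-fold dilution) for 16 h at 37C, 5% CO2. After the bla read, CellTiter-Glo was added and luminescence read at 30 min, room temperature.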
The target of test [8] is Cellular tumor antigen p53 (Homo sapiens) (UniProt P04637). Nature of the test: TOX21_p53_BLA_p3_ratio: Tox21 HCT-116 p53 Agonism Beta-lactamase Assay, Ratio, Phase 3 (AID 2283596). Put shortly: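 HCT116 p53-bla cells (4000/well) given compound in DMSO (217-fold dilution) after 5 h, incubated 16 h at 37C. CCF4-AM substrate 2 h at room temperature; 460/530 nm emission ratio, gain fitted against DMSO.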

A short description of test [9]: TOX21_p53_BLA_p4_viability: Viability Assessment in the Tox21 HCT-116 p53 Agonism Beta-lactamase Assay, Phase 4 (AID 2283597).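 Also: hits lower the luminescence signal meaning cytotoxicity.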 The essentials: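 Luminescent ATP readout (CellTiter-Glo, 30 min, room temperature) in the same wells as the p53 bla ratio. HCT116 cells were treated for 16 h at 37C with DMSO-dissolved compounds.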
Test [10] has as its target Cellular tumor antigen p53 (Homo sapiens) (UniProt P04637). Put plainly: TOX21_p53_BLA_p5_ratio: Tox21 HCT-116 p53 Agonism Beta-lactamase Assay, Ratio, Phase 5 (AID 2283599). Put shortly: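 HCT-116 cells carrying a p53-inducible beta-lactamase reporter were seeded at 4000 cells/well and dosed after 5 h with compound in DMSO (217-fold dilution). After 16 h at 37C, CCF4-AM substrate was added for 2 h, and the 460/530 nm emission ratio was scored as gain-of-signal versus DMSO.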

Each structure is given as a SMILES string. Values joined by “and” are separate entries in the source; they are usually repeats but may differ in a detail not shown here. Identical values can stand only once. Inconclusive results are not listed. Active and inactive are the calls of the source. The calls were made as follows, unless noted: active = hit-call score of the fitted dose curve at least 0.9, where 1 is the maximum; inconclusive = response in the unintended direction; inactive = score below 0.9.

Sequence of Cellular tumor antigen p53 (Homo sapiens) (P04637 whole entry, looked up): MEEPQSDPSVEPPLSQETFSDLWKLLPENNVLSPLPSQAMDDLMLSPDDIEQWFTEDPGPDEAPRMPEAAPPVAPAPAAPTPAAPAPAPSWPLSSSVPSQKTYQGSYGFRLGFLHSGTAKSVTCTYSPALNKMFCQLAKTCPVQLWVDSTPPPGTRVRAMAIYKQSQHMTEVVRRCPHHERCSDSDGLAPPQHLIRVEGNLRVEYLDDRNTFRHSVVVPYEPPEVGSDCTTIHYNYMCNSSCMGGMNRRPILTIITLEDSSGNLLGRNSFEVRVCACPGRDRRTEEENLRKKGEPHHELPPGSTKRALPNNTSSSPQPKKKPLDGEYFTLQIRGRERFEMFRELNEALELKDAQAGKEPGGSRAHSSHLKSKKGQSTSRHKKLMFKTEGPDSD

In the case of `CC1=C(C(=O)Nc2ccccc2)SCCO1`, the AC50 in test [1] was 50 µM (active). Besides, the compound was called inactive in test [2], in [3], in [4], in test [5], in test [6] and in [7]. The outcome in test [8], in test [9] and in [10] was inactive.
Regarding `Fc1ccc(Oc2ccnc3cc(Cl)cc(Cl)c23)cc1`, the concentration at half-maximal activity (AC50) was 13.3 µM (active) in [1], 79.3 µM (active) in test [6], 89.1 µM (active) in test [8] and 88.9 µM (active) in test [10]. The outcome in test [2], in [3], in test [4], in [5], in test [7] and in [9] was inactive.
Take `C=CC1(C)OC(=O)N(c2cc(Cl)cc(Cl)c2)C1=O` (centres undefined): the AC50 in test [1] is 22.7 µM (active). Further, the result in [2], in test [3], in [4], in test [5], in [6] and in [8] was inactive. The result in test [9] and in test [10] was inactive.
Turning to `O=C(O)c1nc(Cl)ccc1Cl`, the compound was called inactive in test [1], in test [2], in test [3], in test [4], in test [5] and in test [6]. Further, the compound was called inactive in test [7], in test [8], in test [9] and in [10].
As to `CC(C)(C)c1ccc(CSc2cnn(C(C)(C)C)c(=O)c2Cl)cc1`, the result in test [1], in test [5], in test [8] and in test [10] was inactive. Also, the AC50 was 18.8 µM (active) in [2], 2.71 µM (active) in test [3], 3.02 µM (active) in test [4] and 0.0143 µM (active) in test [6].
For the compound `Cc1cc(Cl)ccc1OCC(=O)O`, the result in [1], in test [2], in test [3], in test [4], in [5] and in [6] was inactive. For the same compound, the call in test [7], in [8], in test [9] and in test [10] was inactive.
Consider `CC(C)C1(C)N=C(c2nc3ccccc3cc2C(=O)O)NC1=O` (centres undefined), for which the compound was classed as inactive in test [1], in test [2], in [3], in test [5], in test [6] and in test [8]. The call in test [9] and in [10] was inactive.
In the case of `O=C(O)COc1nc(Cl)c(Cl)cc1Cl`, the call in test [1], in [2], in test [3], in [4], in test [5] and in test [6] was inactive. For the same compound, the call in [7], in test [8], in test [9] and in [10] was inactive.
Consider `COc1nc(NC(C)C)nc(NC(C)C)n1`, for which the AC50 in [1] is 11.4 µM (active). Besides, the result in test [2], in [3], in test [4], in [6], in test [8] and in test [10] was inactive.
`CC1COC(Cn2cncn2)(c2ccc(Oc3ccc(Cl)cc3)cc2Cl)O1` (centres undefined): the half-maximal activity concentration (AC50) in test [1] was 50 µM (active); in [2], 63.9 µM (active); in test [4], 58.7 µM (active); in [5], 78.7 µM (active); in [6], 21.4 µM (active); in test [8] it was 46.1 µM (active). The half-maximal activity concentration (AC50) is 71.1 µM (active) in [9] and 66.3 µM (active) in test [10]. Besides, the outcome in [3] and in [7] was inactive.
For the compound `CO/C=C(/C(=O)OC)c1ccccc1Oc1cc(Oc2ccccc2C#N)ncn1`, the concentration at half-maximal activity (AC50) in [1] is 88.7 µM (active) and 87.6 µM (active) and 83.3 µM (active); in test [2], 78.4 µM (active) and 80.9 µM (active) and 86.7 µM (active); in test [4], 74.8 µM (active) and 77.6 µM (active) and 80.7 µM (active). In addition, the result in [3], in test [5], in [6], in test [7], in [8] and in [9] was inactive. The result in [10] was inactive.
Regarding `CCCCNC(=O)n1c(NC(=O)OC)nc2ccccc21`, the AC50 is 18.6 µM (active) in [1]; 11 µM (active) and 9.55 µM (active) in [6]; 15.9 µM (active) and 15.4 µM (active) in [8]; 20.5 µM (active) and 12.3 µM (active) in test [10]. In addition, the call in test [2], in [3], in test [4], in test [5] and in test [9] was inactive.
`COP(=S)(OC)Oc1nc(Cl)c(Cl)cc1Cl`: the outcome in test [1], in test [2], in [3], in test [4], in test [5] and in test [6] was inactive. Further, the call in test [7] and in test [10] was inactive.
